The results in this text go back to PubChem BioAssay AID1010 (Sanford-Burnham Center for Chemical Genomics, 2008).

Screen size: about 48,000 compounds; about 160 (0.33%) were called active. This is one part of a sample in which actives are shown more often than they occur. Unmarked numbers belong to inactive results.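 How the source made its calls: active means survival measured by cellular ATP above 50% at 15 µg/ml in the first screen; inactive means the rest.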

The test in a line: protection against thapsigargin ER stress killing – CSM14.1 cells, ATP luminescence, primary screen (AID 1010).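 Further: cell death triggered by about 15 µM thapsigargin; ATP read 24 h after thapsigargin was added; plate controls were thapsigargin with DMSO for no effect and DMSO without thapsigargin for full effect.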 The note with it: CSM14.1 thapsigargin ER stress survival, active compounds read high, screened at 15 µg/mL (by protocol).
Turning to `CCOc1ccc(/C=N/N2CCN(c3ccccc3OC)CC2)cc1OC`, the relative survival (cellular ATP) is 5.2%.
Under `O=C1OC(c2ccc(NC(=O)C(F)(F)F)cc2)(c2ccc(NC(=O)C(F)(F)F)cc2)c2ccccc21` stands 6.6%; under `COc1ccc(C2CC(=O)C3=C(C2)Nc2ccccc2NC3c2cc(F)ccc2F)cc1` (stereo not given), -0.8%.
With `Cc1ccc([N+](=O)[O-])cc1NC(=O)C12CC3CC(CC(C3)C1)C2`, the relative survival (cellular ATP) is -1.4%.
Under `Cc1ccc(N(Cc2c(O)ccc3ccccc23)C(=O)c2cccc([N+](=O)[O-])c2)cc1` stands -2.5%; under `Cc1nnc(N2C(=O)c3ccc(-c4nc5ccccc5c(=O)o4)cc3C2=O)s1`, 5.9%.
Then `Cc1c(OCC(=O)c2ccc(F)cc2)ccc2c3c(c(=O)oc12)CCCC3`, with 0.4%.
With `O=c1[nH]c(=S)n(-c2cccc(Cl)c2)c(O)c1/C=C1/C=CC=N1`, the relative survival (cellular ATP) is 8.4%.
On to `COC(=O)C1=C(C)N=c2s/c(=C\c3ccc(N(C)C)cc3)c(=O)n2C1c1ccccc1Cl` (stereo not given), for which the relative survival (cellular ATP) was 0.6%.
Under `CCOc1ccc(-n2c(O)c(C=C3C=CC=N3)c(=O)[nH]c2=O)cc1` stands 2.3%; under `Cc1c(C(=O)Nc2ccc(NC(=O)c3ccc(C(C)(C)C)cc3)cc2)cccc1[N+](=O)[O-]`, 0.1%.
With `CCOc1cc(C=O)cc(I)c1OC(C)C`, the relative survival (cellular ATP) is 0.3%.
Take `COc1cc(C2NC(=S)NC(C)=C2C(=O)Nc2ccccc2)ccc1O` (stereo not given): the relative survival (cellular ATP) was 3.8%.
Consider `O=C(Nc1ccc(Br)c(Cl)c1)C(c1ccccc1)c1ccccc1`, for which the relative survival (cellular ATP) is 4.5%.
Take `COc1cc(C2Nc3ccc4ccccc4c3C3=C2C(=O)CC(C)(C)C3)c(Br)cc1O` (stereo not given): the relative survival (cellular ATP) is 1.3%.
Regarding `NC1=NC(=O)/C(=C/c2ccc(OCc3cccc4ccccc34)cc2)S1`, the relative survival (cellular ATP) was 2.9%.
As to `Cc1cc(=O)oc2cc(OCC(=O)OCc3ccccc3)ccc12`, the relative survival (cellular ATP) was 1.2%.
As for `Cc1cc(OCC(=O)Nc2ccccc2C(N)=O)cc(C)c1Cl`, the relative survival (cellular ATP) was 2.7%.
Then `COc1cccc(/C=N/NC(=O)c2cc(-c3ccc4ccccc4c3)n[nH]2)c1`, with 5.9%.
Take `Cc1cc(Cl)ccc1NC(=O)CCc1ccccc1`: the relative survival (cellular ATP) is 5.6%.
As to `C/C(CC(=O)Nc1ccc(Nc2ccccc2)cc1)=N\NC(=O)c1ccccc1C`, the relative survival (cellular ATP) is 16.5%.
Then `CS(=O)(=O)N1CCN(Cc2ccc(Br)cc2)CC1`, with -1.6%.
`CC1=NN(c2ccc(S(N)(=O)=O)cc2)C(=O)/C1=C\c1ccc(-c2cc([N+](=O)[O-])ccc2C)o1`: the relative survival (cellular ATP) was -4.8%.
Consider `Cc1ccc(C2=NNC(c3ccc(Cl)cc3Cl)S2)cc1` (stereo not given), for which the relative survival (cellular ATP) was -7.4%.
Consider `NNC(=O)c1n[nH]c2c1CCCCCCCCCC2`, for which the relative survival (cellular ATP) is -1.8%.
Under `NC(=O)C1(N2CCCCC2)CCN(C(=S)Nc2ccc(Cl)cc2)CC1` stands -1.2%.
As to `NC(=O)c1ccccc1N=Cc1ccccc1[N+](=O)[O-]`, the relative survival (cellular ATP) was 1.7%.
For the compound `COc1ccc(C2/C(=C(\O)c3ccc(Cl)cc3)C(=O)C(=O)N2CCCn2ccnc2)cc1` (stereo not given), the relative survival (cellular ATP) was 13%.
On to `COc1cc(OC)cc(C(=O)Nc2ccc3nn(-c4ccc(F)cc4)nc3c2)c1`, for which the relative survival (cellular ATP) is 4%.
Turning to `O=C(Nc1ccc(Cc2ccncc2)cc1)C(c1ccccc1)c1ccccc1`, the relative survival (cellular ATP) is 43.5%.
For `O=C(Nc1ccc(Br)cn1)c1cc2n(n1)C(C(F)(F)F)CC(c1cccs1)N2` (stereo not given), the relative survival (cellular ATP) is -3.5%.
Consider `CC1(C)CC(=O)C2=C(C1)NC1=C(C(=O)CC(C)(C)C1)C2c1ccccc1Cl`, for which the relative survival (cellular ATP) was 9.2%.
For `O=C(O)CCN1C(=O)/C(=C/c2ccc(-c3cc(Cl)ccc3Cl)o2)SC1=S`, the relative survival (cellular ATP) was 64% (active).
For `Cc1[nH]n(-c2ccccc2)c(=O)c1C(c1ccc(C(F)(F)F)cc1)c1c(C)[nH]n(-c2ccccc2)c1=O`, the relative survival (cellular ATP) is 4.8%.
For `COc1cc(OC)cc(C(=O)Nc2cccc(S(N)(=O)=O)c2)c1`, the relative survival (cellular ATP) is -2.7%.
